AGP1-GFP MLPCN: alters AGP1-GFP fluorescence in TOR pathway yeast screen. 320,000 tested, 0.02% active. GFP response vs DMSO, % at 10 µM. S. cerevisiae AGP1-GFP multiplex flow cytometry, 3 h; GFP as percent of DMSO wells. AID 2066;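 active = GFP response relative to DMSO above a set limit, near screen average plus 3 SD, cut at about 150% in these data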;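 note: median GFP channel fluorescence of the gated AGP1 strain per well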
RPL19A TOR yeast: alters RPL19A-GFP fluorescence in TOR pathway yeast screen. S. cerevisiae RPL19A-GFP strain, flow cytometry, 3 h; stronger effect = lower value. percent response vs DMSO, % at 10 µM. 330,000 tested, 0.3% active;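 active = percent response vs DMSO below 50%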;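 note: median channel GFP fluorescence of the barcoded RPL19A-GFP strain; lower means less RPL19A-GFP as with rapamycin TOR inhibition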
CIT2-GFP yeast: alters CIT2-GFP fluorescence in TOR pathway yeast screen. S. cerevisiae CIT2-GFP strain, flow cytometry, 3 h; 100 means same as DMSO wells. 320,000 tested, 0.065% active. GFP response vs DMSO, % at 10 µM. AID 2029;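 active = GFP response relative to DMSO above a set limit, near the screen mean plus 3 SD, cut at about 150% in these data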;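 note: ratio of well median GFP fluorescence to mean of DMSO wells on the plate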
LAP4-GFP MLPCN: yeast TOR pathway LAP4-GFP modulation | AID 2023 | S. cerevisiae LAP4-GFP multiplex, flow cytometry GFP, 3 h; median GFP as percent of DMSO wells | GFP response vs DMSO, % at 10 µM | 320,000 tested, 0.34% active;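 active = GFP response vs DMSO above a set limit, about the screen mean plus 3 SD, cut at about 150% in these data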
MEP2-GFP yeast: yeast TOR pathway MEP2-GFP modulation; S. cerevisiae MEP2-GFP strain, flow cytometry GFP, 3 h; 100% = DMSO control level; GFP response vs DMSO, % at 10 µM; 330,000 tested, 0.51% active;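 active = GFP response versus DMSO above a set limit, roughly screen mean plus 3 SD, cut at about 180% in these data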;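 note: median GFP fluorescence of the barcode-gated MEP2-GFP cells per well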
VLA-4 inh: inhibition in a human VLA-4 binding assay; P13612; VLA-4 expressing cells, ligand binding flow cytometry; 330,000 tested, 0.2% active; inhibition, % (about 7 µM as worked out from the volumes in the protocol); in the data active = inhibition above about 50%
Target sequence (P13612 whole entry, looked up): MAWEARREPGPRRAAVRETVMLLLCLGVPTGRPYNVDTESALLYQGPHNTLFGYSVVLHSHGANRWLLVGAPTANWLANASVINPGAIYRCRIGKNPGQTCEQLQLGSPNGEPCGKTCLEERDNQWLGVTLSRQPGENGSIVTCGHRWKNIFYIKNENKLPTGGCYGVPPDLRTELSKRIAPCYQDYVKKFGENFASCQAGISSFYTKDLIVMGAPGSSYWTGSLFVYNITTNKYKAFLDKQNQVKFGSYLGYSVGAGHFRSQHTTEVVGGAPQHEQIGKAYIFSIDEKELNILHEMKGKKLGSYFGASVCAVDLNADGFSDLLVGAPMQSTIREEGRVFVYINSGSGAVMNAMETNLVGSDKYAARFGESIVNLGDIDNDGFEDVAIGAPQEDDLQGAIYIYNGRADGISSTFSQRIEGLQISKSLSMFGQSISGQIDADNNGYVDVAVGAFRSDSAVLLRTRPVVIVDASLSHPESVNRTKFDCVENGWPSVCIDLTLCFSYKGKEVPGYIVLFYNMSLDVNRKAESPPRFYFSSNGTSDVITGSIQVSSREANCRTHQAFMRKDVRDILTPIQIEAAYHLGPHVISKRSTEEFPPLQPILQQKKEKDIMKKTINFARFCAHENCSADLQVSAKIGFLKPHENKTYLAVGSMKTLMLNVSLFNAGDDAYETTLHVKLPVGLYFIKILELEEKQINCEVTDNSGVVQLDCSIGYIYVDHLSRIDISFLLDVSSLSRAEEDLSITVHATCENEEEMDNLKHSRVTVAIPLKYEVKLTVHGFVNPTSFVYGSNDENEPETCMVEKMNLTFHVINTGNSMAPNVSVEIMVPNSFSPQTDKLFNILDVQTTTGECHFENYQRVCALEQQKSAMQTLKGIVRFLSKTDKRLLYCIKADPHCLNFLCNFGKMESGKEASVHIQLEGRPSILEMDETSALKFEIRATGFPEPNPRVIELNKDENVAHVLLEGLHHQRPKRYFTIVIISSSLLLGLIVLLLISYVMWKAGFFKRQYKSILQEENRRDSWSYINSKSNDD
LAP4-GFP pick2: yeast LAP4-GFP modulation, second cherry pick; shares compounds with LAP4-GFP MLPCN; S. cerevisiae LAP4-GFP strain, flow cytometry GFP, 3 h; GFP response vs DMSO, % at 10 µM; 590 tested, 20% active;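 active = GFP signal as percent of the solvent control above about 150%, meaning raised reporter expression, limit read from the data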
MEP2 cherry2: second confirmation of modulators of TOR reporter MEP2-GFP in yeast; shares compounds with LAP4-GFP MLPCN; S. cerevisiae MEP2-GFP strain, flow cytometry GFP, 3 h; GFP response vs DMSO, % at 10 µM; 590 tested, 10% active;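 active = GFP signal above 150% of the solvent control wells, that is a rise of more than half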;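 note: median channel GFP fluorescence of all gated yeast cells per well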
RPL19A GFP CP2: yeast RPL19A-GFP TOR reporter modulation, second cherry pick; AID 2623; shares compounds with LAP4-GFP MLPCN; S. cerevisiae RPL19A-GFP strain, flow cytometry GFP, 3 h; stronger effect = lower value; 100% means same as DMSO wells; GFP response vs DMSO, % at 10 µM; 590 tested, 3% active;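 active = under 65% GFP response relative to DMSO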;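 note: median GFP channel fluorescence per well over the all cells gate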
CIT2-GFP pick2: yeast CIT2-GFP TOR reporter modulation, second cherry pick. shares compounds with LAP4-GFP MLPCN. S. cerevisiae CIT2-GFP strain, flow cytometry GFP, 3 h; DMSO control wells read 100%. GFP response vs DMSO, % at 10 µM. 590 tested, 8% active. AID 2624;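 active = GFP response vs DMSO above about 150%, limit read from the data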;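 note: median green fluorescence per well over all gated yeast cells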
AGP1 GFP CP2: second confirmation of modulators of TOR reporter AGP1-GFP in yeast. shares compounds with LAP4-GFP MLPCN. percent response vs DMSO, % at 10 µM. S. cerevisiae AGP1-GFP strain, flow cytometry GFP, 3 h. 590 tested, under 10 active. AID 2643;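 active = over 150 percent of DMSO response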;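 note: median GFP channel fluorescence over all cells without mother daughter split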
Yeast autofluor: yeast s288c autofluorescence artifact, counter-screen. fluorescence change (kMESF span) at 33 µM. S. cerevisiae s288c, 520 nm autofluorescence, flow cytometry, 3 h; stronger effect = higher value; zero means same as solvent-only cells. shares compounds with LAP4-GFP MLPCN. 610 tested, under 10 active. AID 2757;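 active = fluorescence span over the dose series, or activity score, above about 33, limit read from the data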
Hits are given with their value; i = inactive; ? = inconclusive; nt = no result shown. Sampled rows, rich in hits. Any-hit rate of the full collection: about 1.1%.

SMILES	AGP1-GFP MLPCN	RPL19A TOR yeast	CIT2-GFP yeast	LAP4-GFP MLPCN	MEP2-GFP yeast	VLA-4 inh	LAP4-GFP pick2	MEP2 cherry2	RPL19A GFP CP2	CIT2-GFP pick2	AGP1 GFP CP2	Yeast autofluor
CN1C(=O)[C@@H]2C[C@@]3([C@@]45C[C@H]6C(=O)N(C)[C@@H](Cc7ccccc7)C(=O)N6[C@@H]4Nc4ccccc45)c4ccccc4N[C@H]3N2C(=O)[C@@H]1Cc1ccccc1	i	i	i	155	i	i	i	i	i	i	i	nt
O=C(NNC(=O)c1sccc1-n1cccc1)c1cccc(Cl)c1	i	i	i	203	i	i	i	i	i	i	i	nt
S=c1[nH]nc(-c2ccco2)n1/N=C/c1ccc(Cl)cc1Cl	i	i	i	i	216	i	i	i	i	i	i	nt
CC(=O)Oc1cc(C(=O)OCC(=O)N2CCc3ccccc3C2)cc(OC(C)=O)c1OC(C)=O	i	i	i	i	i	i	nt	nt	nt	nt	nt	nt
COc1ccc(Cl)cc1NC(=O)CN1C(=O)NC2(CCCC2)C1=O	i	i	i	i	i	i	nt	nt	nt	nt	nt	nt
CNC(CC(=O)c1ccc([N+](=O)[O-])cc1)C(Cl)(Cl)Cl (centres undefined)	i	i	i	195	i	i	180	188	i	i	i	i
Cc1ccc(C(=O)NCC(=O)Nc2ccc(S(=O)(=O)Nc3cc(C)nc(C)n3)cc2)cc1	i	i	i	153	i	i	i	i	i	i	i	nt
Cc1cccc2cc3c(NC(=O)C(C)(C)C)nn(CC(C)C)c3nc12	i	i	i	i	i	i	nt	nt	nt	nt	nt	nt
On1ccccc1=S	i	i	i	260	i	i	181	i	i	i	i	i
CCOC(=O)n1cc(C(=O)c2ccccc2O)cn1	i	i	i	i	i	i	nt	nt	nt	nt	nt	nt
CS(=O)(=O)c1cccc(C(=O)NCc2ccccc2)c1	i	i	i	i	i	i	nt	nt	nt	nt	nt	nt
COc1ccc2c(c1)CC[C@@H]1[C@@H]2CC[C@]2(C)[C@@H](C(=O)O)C[C@@H]12	i	i	i	167	i	i	i	i	i	i	i	nt
Cc1cc(C)c(C(=O)N2CCCC(Nc3ccc(F)cc3)C2)o1 (centres undefined)	i	i	i	201	i	i	i	i	i	i	i	nt
COc1cc(Cl)ccc1OCc1cc(C(=O)NC(C)Cc2cccnc2)no1 (centres undefined)	i	i	i	i	i	i	nt	nt	nt	nt	nt	nt
CC(c1ccccc1)N1C(=O)C2C3C=CC(C4CC34)C2C1=O (centres undefined)	i	i	i	i	i	i	nt	nt	nt	nt	nt	nt
CC(=O)C(Cl)C(=O)Nc1ccccc1 (centres undefined)	nt	nt	nt	nt	nt	nt	i	i	i	i	i	nt
NCCCn1c(C(=O)c2ccc(Cl)cc2)c2ccc([N+](=O)[O-])cc2[n+]1[O-]	i	i	i	i	i	i	nt	nt	nt	nt	nt	nt
Cc1nn2c(-c3ccco3)nnc2c2ccccc12	i	i	i	i	i	i	i	i	i	i	i	nt
COc1ccc(S(=O)(=O)N2CCCCCC2)cc1NC(=O)CN1C(=O)CNC1=O	i	i	i	i	i	i	nt	nt	nt	nt	nt	nt
Cc1nn(-c2ccccc2)c(C)c1C(=O)NCc1ccccc1F	i	i	i	i	i	i	nt	nt	nt	nt	nt	nt
COc1ccccc1-c1cc(C(F)(F)F)c(C#N)c(=O)[nH]1	i	i	i	i	i	i	nt	nt	nt	nt	nt	nt
O=C1C2C3C=CC(CO)(O3)C2C(=O)N1c1ccc(-c2ccccc2)cc1 (centres undefined)	i	i	i	263	i	i	nt	nt	nt	nt	nt	i
Cn1c(=O)c2c(ncn2CC(=O)N/N=C/c2c[nH]c3ccccc23)n(C)c1=O	i	i	i	i	i	i	nt	nt	nt	nt	nt	nt
O=c1c([N+](=O)[O-])cccn1Cc1cccc(Br)c1	i	i	i	i	i	i	nt	nt	nt	nt	nt	nt
C#CCOCCOCCOCCNc1nc(N2CCN(C(=O)CCCCCCCCCCNC(=O)[C@H](CCCCN)n3cc(C)nn3)CC2)nc(N2CCN(C(=O)CCCCCCCCCCNC(=O)[C@H](CCCN=C(N)N)n3cc(C[C@@H](C)CC)nn3)CC2)n1	i	i	i	191.5	i	i	i	169.4	i	i	i	i
SMILES	AGP1-GFP MLPCN	RPL19A TOR yeast	CIT2-GFP yeast	LAP4-GFP MLPCN	MEP2-GFP yeast	VLA-4 inh	LAP4-GFP pick2	MEP2 cherry2	RPL19A GFP CP2	CIT2-GFP pick2	AGP1 GFP CP2	Yeast autofluor
COc1cc(O)c2c(=O)c(-c3ccc(O[C@@H]4O[C@H](CO)[C@@H](O)[C@H](O)[C@H]4O)cc3)coc2c1	i	i	i	i	i	i	nt	nt	nt	nt	nt	nt
Cn1ccnc1SCC(=O)NC1CCCC1	i	i	i	i	i	i	nt	nt	nt	nt	nt	nt
COc1ccc(Cl)cc1NC(=O)C[n+]1cccc(C)c1	?	?	?	?	?	i	nt	nt	nt	nt	nt	nt
C#CCOCCOCCOCCNc1nc(N2CCN(C(=O)CCCCCCCCCCNC(=O)[C@@H](CCSC)n3cc(CCO)nn3)CC2)nc(N2CCN(C(=O)CCCCCCCCCCNC(=O)[C@H](CO)n3cc(CCCCCN)nn3)CC2)n1	i	i	i	i	i	i	nt	nt	nt	nt	nt	nt
C#CCOCCOCCOCCNc1nc(N2CCN(C(=O)CCCCCCCCCCNC(=O)[C@H](CCCCN)n3cc(CCO)nn3)CC2)nc(N2CCN(C(=O)CCCCCCCCCCNC(=O)[C@H](CCCCN)n3cc(C[C@@H](C)CC)nn3)CC2)n1	i	i	i	161.1	i	i	i	152.0	i	i	i	i
COc1ccc(OC)c(C2C(C(=O)c3ccco3)=C(O)C(=O)N2CC2CCCO2)c1 (centres undefined)	i	i	i	i	i	i	nt	nt	nt	nt	nt	nt
COc1ccc2c(c1)CC[C@@H]1[C@@H]2CC[C@]2(C)[C@@H](C(C)=O)C[C@@H]12	i	i	i	i	i	i	nt	nt	nt	nt	nt	nt
O=C1CCC(C(=O)Nc2ccc([N+](=O)[O-])cc2)N1 (centres undefined)	i	i	i	i	i	i	nt	nt	nt	nt	nt	nt
N#Cc1c2ccc([N+](=O)[O-])cc2[n+]([O-])n1-c1ccccc1	i	i	i	165.1	i	i	179.4	i	i	i	i	i
COc1ccc(-n2cc3ccc([N+](=O)[O-])cc3n2)cc1	i	i	i	i	i	i	nt	nt	nt	nt	nt	nt
CCOc1ccccc1OCCC(=O)N1CCN(S(=O)(=O)c2ccccc2[N+](=O)[O-])CC1	i	i	i	i	i	i	nt	nt	nt	nt	nt	nt
CCCCN1C(=O)c2cccc3cc(O)cc(c23)C1=O	i	i	i	i	i	i	nt	nt	nt	nt	nt	nt
CCN1CCN(C(=O)/C=C/c2ccc(C)o2)CC1	i	i	i	i	i	i	nt	nt	nt	nt	nt	nt
